PubChem BioAssay (NCATS)
Inconclusive results are not listed. The source made the active and inactive calls. Calls come from the whole dose curve; as a rule, active = well fitted cell-killing curve with a large enough effect; inconclusive = small, poorly fitted or top-dose-only effect, or effect the other way; inactive = no such curve, though single readings can be large or run the other way. Peptide text beside a SMILES is read from it.

Legend:
[1] = Quantitative High-Throughput drug screen in 47 multiple myeloma cell lines against the NCATS MIPE library collection: H1112_PLB cell viability assay (AID 1918967; note: nearly all actives have a fitted effect of over 30% in size; note: potency is the fitted concentration of half-maximal effect)
Method in brief: (§1)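 Primary qHTS used for cherry-picking: cells at 500/well, library compounds for 48 h (37C, 5% CO2), luminescent ATP assay.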

[2] = Quantitative High-Throughput drug screen in 47 multiple myeloma cell lines against the NCATS MIPE library collection: Karpas25_ECACC cell viability assay (AID 1918968; note: nearly all actives have a fitted effect of over 35% in size; note: potency is the fitted concentration of half-maximal effect)
Method in brief: as §1

[3] = Quantitative High-Throughput drug screen in 47 multiple myeloma cell lines against the NCATS MIPE library collection: KMS12BM_JCRB cell viability assay (AID 1918971); note: nearly all actives have a fitted effect of over 35% in size; note: potency is the fitted concentration of half-maximal effect
Method in brief: (§2)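 Myeloma cell lines, 500 cells per well, exposed to MIPE 4.0 library compounds for 48 h at 37C, 5% CO2. Viability from ATP by CellTiter-Glo luminescence; normalised to DMSO (100%) and media-only (0%) wells.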

[4] = Quantitative High-Throughput drug screen in 47 multiple myeloma cell lines against the NCATS MIPE library collection: KMS12PE_JCRB cell viability assay (AID 1918972); note: nearly all actives have a fitted effect of over 30% in size; note: potency is the fitted concentration of half-maximal effect
Method in brief: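 Relative luminescence from CellTiter-Glo served as the viability signal, referenced to DMSO-treated (100%) and cell-free medium (0%) controls. Treatment lasted 48 hours at 37C with 500 cells per well.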

[5] = Quantitative High-Throughput drug screen in 47 multiple myeloma cell lines against the NCATS MIPE library collection: KMS20_JCRB cell viability assay (AID 1918973); note: nearly all actives have a fitted effect of over 45% in size; note: potency is the fitted concentration of half-maximal effect
Method in brief: as §1

[6] = Quantitative High-Throughput drug screen in 47 multiple myeloma cell lines against the NCATS MIPE library collection: KMS21BM_JCRB cell viability assay (AID 1918974); conditions: ATP luminescence, 48 h; viability: at 45.8 µM (top of the series) unless noted
Method in brief: as §1

[7] = Quantitative High-Throughput drug screen in 47 multiple myeloma cell lines against the NCATS MIPE library collection: KMS26_JCRB cell viability assay (AID 1918975); note: nearly all actives have a fitted effect of over 45% in size; note: potency is the fitted concentration of half-maximal effect
Method in brief: as §2

[8] = Quantitative High-Throughput drug screen in 47 multiple myeloma cell lines against the NCATS MIPE library collection: MMM1_PLB cell viability assay (AID 1918976); note: potency is the fitted concentration of half-maximal effect; nearly all actives have a fitted effect of over 35% in size
Method in brief: (§3)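 Readout: median RLU from CellTiter-Glo after 5 min at room temperature. Preceding step was 48 h drug treatment of 500 cells/well at 37 °C, 5% CO2, with DMSO-only and media-only control wells.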

[9] = Quantitative High-Throughput drug screen in 47 multiple myeloma cell lines against the NCATS MIPE library collection: MOLP8_DSMZ cell viability assay (AID 1918977); note: nearly all actives have a fitted effect of over 45% in size; note: potency is the fitted concentration of half-maximal effect
Method in brief: as §3

[10] = Quantitative High-Throughput drug screen in 47 multiple myeloma cell lines against the NCATS MIPE library collection: KMS27_JCRB cell viability assay (AID 1918970); note: nearly all actives have a fitted effect of over 30% in size; note: potency is the fitted concentration of half-maximal effect
Method in brief: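 CellTiter-Glo luminescence after 48 h drug exposure at 37 °C; 500 cells/well, 1536-well format, pin-tool compound addition; DMSO = 100%, media-only = 0% viability.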

Compound	Potency [1]	Potency [2]	Potency [3]	Potency [4]	Potency [5]	Potency [6]	Potency [7]	Potency [8]	Potency [9]	Potency [10]
O=C(c1ccccc1)c1ccc2n1CCC2C(=O)O (configuration not stated)	13.2 µM (active)	2.96 µM (active)	inactive	inactive	8.33 µM (active)	inactive	1.48 µM (active)	0.743 µM (active)	inactive	
COC(=O)[C@H](Cc1ccccc1)NC(=O)[C@@H](N)CC(=O)O (H-Asp-Phe-OMe)	inactive	inactive	inactive	inactive						inactive
O=C(O)c1cn(-c2ccc(F)cc2)c2cc(N3CCNCC3)c(F)cc2c1=O	inactive	inactive	2.35 µM (active)	inactive			inactive	11.8 µM (active)		inactive
Cc1ccc(Nc2nccc(N(C)c3ccc4c(C)n(C)nc4c3)n2)cc1S(N)(=O)=O	16.6 µM (active)	16.6 µM (active)	18.7 µM (active)	16.6 µM (active)			23.5 µM (active)			20.9 µM (active)
Oc1ccc2ccccc2c1SSc1c(O)ccc2ccccc12	11.8 µM (active)	8.33 µM (active)		20.9 µM (active)	9.35 µM (active)		9.35 µM (active)	20.9 µM (active)		18.7 µM (active)
Oc1ccc(OCc2ccccc2)cc1	inactive	inactive		inactive				5.9 µM (active)		inactive
CCN(CC)CCOc1ccc(Nc2ncc3cc(-c4c(Cl)cccc4Cl)c(=O)n(C)c3n2)cc1	5.9 µM (active)	0.0209 µM (active)	2.35 µM (active)	0.0105 µM (active)	0.001 µM (active)		5.26 µM (active)		0.059 µM (active)	
c1ccc2[nH]c(-c3cscn3)nc2c1	inactive	inactive	inactive	inactive	inactive				inactive	
